Experimental data: PubChem BioAssay (NCI)
The panel holds about 83,000 compounds, 20% with a hit somewhere; the sample as a whole holds those more often.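 Step 1: grow cells in 96-well plates. Step 2: add test compound at a single concentration. Step 3: incubate 48 h. Step 4: record percent growth.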 Active and inactive are the calls of the source. Rule for the calls: active = growth percent below 10; inactive = the rest.

Columns and labels:
Experiment in all cases: NCI-60 one-dose screen, 48 h (100 = growth as untreated, 0 = no growth, -100 = all killed)
Settings in all cases: 10 µM unless noted
EKVX NSCLC = test system: EKVX NSCLC
SN12C renal = test system: SN12C renal
UO-31 renal = test system: UO-31 renal
TK-10 renal = test system: TK-10 renal
ACHN renal = test system: ACHN renal
CAKI-1 renal = test system: CAKI-1 renal
A498 renal = test system: A498 renal
CCRF-CEM leukemia = test system: CCRF-CEM leukemia
MOLT-4 leukemia = test system: MOLT-4 leukemia
RPMI-8226 leukemia = test system: RPMI-8226 leukemia
OVCAR-8 ovarian = test system: OVCAR-8 ovarian
OVCAR-5 ovarian = test system: OVCAR-5 ovarian
OVCAR-4 ovarian = test system: OVCAR-4 ovarian
SK-OV-3 ovarian = test system: SK-OV-3 ovarian
IGROV1 ovarian = test system: IGROV1 ovarian
OVCAR-3 ovarian = test system: OVCAR-3 ovarian
HS 578T breast = test system: HS 578T breast
NCI/ADR-RES ovarian = test system: NCI/ADR-RES ovarian
SK-MEL-2 melanoma = test system: SK-MEL-2 melanoma
SR leukemia = test system: SR leukemia

Measured: growth

O=S(=O)(Nc1ccc(I)cc1F)c1ccc(-c2cnc(C3CC3)o2)cc1
inactive: EKVX NSCLC 68.5% | SN12C renal 71.5% | UO-31 renal 70.1% | TK-10 renal 88.6% | ACHN renal 77.2% | CAKI-1 renal 40.9% | CCRF-CEM leukemia 61.1% | MOLT-4 leukemia 37.5% | RPMI-8226 leukemia 71.1% | OVCAR-8 ovarian 70% | OVCAR-5 ovarian 88.2% | OVCAR-4 ovarian 60.5% | SK-OV-3 ovarian 71.5% | IGROV1 ovarian 45.4% | OVCAR-3 ovarian 16.1% | HS 578T breast 35.2% | NCI/ADR-RES ovarian 28%
active: A498 renal -10%

COc1ccc(CN2c3ccccc3Sc3ccccc32)cc1O
active: SK-MEL-2 melanoma 8.98% | CCRF-CEM leukemia 8.29% | OVCAR-3 ovarian 7.47%
inactive: EKVX NSCLC 36.7% | UO-31 renal 24.4% | ACHN renal 41.7% | CAKI-1 renal 36.2% | A498 renal 76.4% | MOLT-4 leukemia 18.4% | SR leukemia 16.1% | RPMI-8226 leukemia 24.4% | OVCAR-8 ovarian 22.1% | OVCAR-5 ovarian 86% | OVCAR-4 ovarian 45.7% | SK-OV-3 ovarian 29.1% | IGROV1 ovarian 30.2% | HS 578T breast 33% | NCI/ADR-RES ovarian 18.5%

COc1cc(Nc2cc(C)nc(N3CCN(c4ccnc5cc(Cl)ccc45)CC3)n2)cc(OC)c1
active: SN12C renal 0.314% | UO-31 renal -9.39% | ACHN renal 7.48% | A498 renal -12.5% | CCRF-CEM leukemia 5.29% | MOLT-4 leukemia 5.97% | RPMI-8226 leukemia -13.5% | IGROV1 ovarian -22.9% | OVCAR-3 ovarian 6.15%
inactive: SK-MEL-2 melanoma 26% | TK-10 renal 17.9% | CAKI-1 renal 10.8% | OVCAR-8 ovarian 12.7% | OVCAR-5 ovarian 24.8% | OVCAR-4 ovarian 34.5% | SK-OV-3 ovarian 15.4% | HS 578T breast 18.2%

CC(=O)Oc1ccc(Cl)cc1CN(C(C)=O)C1CCCCC1
inactive: SK-MEL-2 melanoma 112% | SN12C renal 97.3% | UO-31 renal 90.5% | TK-10 renal 110% | ACHN renal 102% | CCRF-CEM leukemia 87.9% | MOLT-4 leukemia 85.9% | SR leukemia 92.9% | RPMI-8226 leukemia 84% | OVCAR-8 ovarian 97.1% | OVCAR-5 ovarian 103% | OVCAR-4 ovarian 119% | SK-OV-3 ovarian 99.7% | IGROV1 ovarian 98.2% | OVCAR-3 ovarian 114% | HS 578T breast 104% | NCI/ADR-RES ovarian 110%

COc1cc2nc(N3CCCC3)nc(NCC3CCCCC3)c2cc1OC
active: TK-10 renal -34.7% | A498 renal -3.66% | CCRF-CEM leukemia -9.68% | MOLT-4 leukemia -16.3% | RPMI-8226 leukemia -38.2% | HS 578T breast -33.5%
inactive: EKVX NSCLC 40.2% | SN12C renal 59.6% | UO-31 renal 42.5% | ACHN renal 16.8% | CAKI-1 renal 13.3% | OVCAR-8 ovarian 12.1% | OVCAR-5 ovarian 29.1% | OVCAR-4 ovarian 33.2% | SK-OV-3 ovarian 77.4% | IGROV1 ovarian 72.3% | OVCAR-3 ovarian 13.1% | NCI/ADR-RES ovarian 35.3%

CCOc1cc2c(cc1OCC)C(c1cc(OC)c(O)cc1Cl)NCC2 (stereo not drawn)
inactive: SN12C renal 96.7% | UO-31 renal 70.1% | TK-10 renal 88.2% | ACHN renal 94.6% | CAKI-1 renal 115% | A498 renal 93.7% | CCRF-CEM leukemia 108% | MOLT-4 leukemia 112% | SR leukemia 98.7% | RPMI-8226 leukemia 94% | OVCAR-8 ovarian 90.8% | OVCAR-5 ovarian 85.9% | OVCAR-4 ovarian 89.2% | SK-OV-3 ovarian 103% | IGROV1 ovarian 90.5% | OVCAR-3 ovarian 98.6% | HS 578T breast 106%

COc1ccc(-c2cc(C(=O)N=Nc3c(O)[nH]c4ccc(Br)cc34)no2)cc1
inactive: EKVX NSCLC 94.4% | SN12C renal 93.6% | UO-31 renal 77.6% | TK-10 renal 124% | ACHN renal 98.2% | CAKI-1 renal 84.1% | A498 renal 99.6% | CCRF-CEM leukemia 102% | MOLT-4 leukemia 101% | OVCAR-8 ovarian 99.8% | OVCAR-5 ovarian 99.8% | OVCAR-4 ovarian 103% | SK-OV-3 ovarian 95.2% | IGROV1 ovarian 100% | OVCAR-3 ovarian 108% | HS 578T breast 95.7% | NCI/ADR-RES ovarian 97.4%

CCCCCCN(CCCCCC)C(=N)c1ccnc2ccccc12
inactive: EKVX NSCLC 84.5% | SN12C renal 71.9% | UO-31 renal 36.5% | TK-10 renal 73.4% | ACHN renal 53.2% | A498 renal 37.2% | MOLT-4 leukemia 48.8% | SR leukemia 35.4% | RPMI-8226 leukemia 50.2% | OVCAR-8 ovarian 71.7% | OVCAR-4 ovarian 67.6% | SK-OV-3 ovarian 92.4% | IGROV1 ovarian 65.9% | NCI/ADR-RES ovarian 65.1%
active: CCRF-CEM leukemia -4.39%

C=CCSSc1ncnc2c1ncn2C1OC(CO)C(O)C1O (stereo not drawn)
inactive: EKVX NSCLC 91.9% | SN12C renal 76.2% | UO-31 renal 36.5% | TK-10 renal 26% | ACHN renal 25.3% | A498 renal 43.3% | MOLT-4 leukemia 13.2% | OVCAR-8 ovarian 20.1% | OVCAR-5 ovarian 45.3% | OVCAR-4 ovarian 33.8% | IGROV1 ovarian 34.9% | OVCAR-3 ovarian 29.1% | HS 578T breast 47.9% | NCI/ADR-RES ovarian 28.4%
active: CAKI-1 renal -2.6% | SK-OV-3 ovarian 7.46%
